This is a sample that favours compounds with a hit; in the whole collection about 2.4% have one here.
Cruzain noTriton: blocks cruzain activity in detergent-free assay | hit rate 2.3% among 200,000 | Potency, µM, hits mostly inhibitors | purified cruzain, Z-FR-AMC fluorescence, no detergent; note: nearly all actives have a fitted effect of over 40% in size
Target sequence (P25779 123-467 limits assumed): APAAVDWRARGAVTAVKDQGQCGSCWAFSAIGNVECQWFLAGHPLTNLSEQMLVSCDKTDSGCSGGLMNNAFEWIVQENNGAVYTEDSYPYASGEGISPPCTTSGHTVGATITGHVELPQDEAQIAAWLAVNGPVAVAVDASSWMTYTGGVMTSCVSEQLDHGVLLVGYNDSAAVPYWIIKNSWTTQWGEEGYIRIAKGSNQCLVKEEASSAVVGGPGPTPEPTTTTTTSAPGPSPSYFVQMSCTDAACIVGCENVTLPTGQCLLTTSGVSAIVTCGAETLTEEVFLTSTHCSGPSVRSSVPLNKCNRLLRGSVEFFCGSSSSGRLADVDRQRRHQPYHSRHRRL
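Detergent-free condition (0.00005% Triton X-100) in acetate buffer pH 5.5 with DTT. 1.5 nM enzyme and compound were pre-mixed 15 min, then 2 uM Z-FR-AMC substrate added; reaction progress from fluorescence change between first and third reads (60 s).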
Cruzain inh Det: blocks cruzain activity in presence of Triton detergent; P25779; purified cruzain, Z-FR-AMC fluorescence, 0.01% Triton; Potency, µM, actives largely listed as inhibitors; hit rate 0.43% among 200,000; AID 1478; note: nearly all actives have a fitted effect of over 40% in size
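Enzyme 1.5 nM, Z-FR-AMC 2 uM, NaOAc 100 mM pH 5.5, DTT 5 mM, Triton X-100 0.01%; 15 min RT compound preincubation; kinetic ex360/em450, 60 s delta.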
Hits are given with their value; 0 = inactive; ? = inconclusive; ! = not active in a repeat. Calls come from the whole dose curve; as a rule, active = well fitted curve in the direction sought with a large enough effect; inconclusive = small, poorly fitted or top-dose-only effect, or another doubt; inactive = no such curve, though single readings can be large; an effect the other way counts as inactive or inconclusive.

SMILES	Cruzain noTriton	Cruzain inh Det
O=C(CSc1nc(-c2ccc(F)cc2)nc2c1Cc1ccccc1O2)Nc1cccc(C(=O)O)c1	0	0
COc1ccc(C)cc1S(=O)(=O)N(CC(=O)Nc1cccc([N+](=O)[O-])c1)c1ccc(C)c(C)c1	31.6µM	0
c1ccc(C(c2ccccc2)N2CC[C@@]3(CCCNC3)C2)cc1	0	0
COc1ccc(OC)c(NC(=O)c2ccc3c(c2)c(C)c(C)n3Cc2ccc(F)cc2)c1	5µM	0
COC(=O)c1ccc(CSc2nnc(C)s2)cc1	0	0
Cc1cc(=O)[nH]c(/N=C(\N)Nc2ccc(Cl)cc2)n1	0	0
COc1cccc(-c2nnc3n(Cc4ccccc4Cl)c(=O)c4ccccc4n23)c1O	0	0
CCOc1ccc(-c2nnc(SCC(=O)NCc3ccc(C)cc3)nc2-c2ccc(OCC)cc2)cc1	0	0
CCN(CC)CCSc1nnc2c3cc(F)ccc3n(C)c2n1	12.6µM	15.8µM
CCOc1cc(/C=N/N=C(/N)c2nonc2N)cc(Br)c1OCc1ccc(Cl)cc1	3.98µM	0
Cc1ccc(OCC(=O)Nc2ccc3nc(SCC(=O)N4CCOCC4)sc3c2)cc1	0	0
CCOC(=O)Cn1c(-c2nonc2NC(=O)c2ccccc2F)nc2ccccc21	25µM	0
COc1cc([C@@H]2c3cc4c(cc3[C@@H](O[C@@H]3O[C@H]5CO[C@@H](C)O[C@@H]5[C@@H](O)[C@H]3O)[C@@H]3COC(=O)[C@@H]23)OCO4)cc(OC)c1O	0	0
Cn1c(-n2cccc2)c(-c2c(-c3ccccc3)[nH]c3c2c(=O)n(C)c(=O)n3C)c(=O)n(C)c1=O	0	0
C#CCOc1c(Cl)cc(/C=N/NC(N)=S)cc1OCC	0.63µM	2µM
O=S(=O)(c1ccccc1)c1nnn2c1nc(NC1CCCCCC1)c1sccc12	0	0
CC(=O)c1c(C)oc2ccc(NS(=O)(=O)c3ccc(C(C)C)cc3)cc12	0	0
COc1cc(/C=N/Nc2ccc3ccccc3c2)ccc1OC(=O)c1ccco1	25.1µM	0
COC(=O)c1sccc1NC(=O)c1cc(-c2ccc(C)cc2)nc2ccccc12	?	0
O=C(Nc1nccs1)c1cn(-c2ccccc2)nc1-c1ccccc1	0	0
C[N+](C)([O-])CCC=C1c2ccccc2CCc2ccccc21	0	0
CC(C)c1ccccc1NC(=O)COC(=O)CCN1C(=O)/C(=C\C=C\c2ccccc2)SC1=S	16µM	0
Cc1cc(C)cc(NC(=O)Cn2nnc(-c3nc(-c4ccncc4)no3)c2N)c1	0	0
CCOc1ccc(-c2nnn(CC(=O)NCc3ccc(OC)cc3)n2)cc1OCC	0	0
Cc1ccc2nc(NC(=O)c3ccc(S(=O)(=O)N4CCCc5ccccc54)cc3)sc2c1	6.3µM!	0
SMILES	Cruzain noTriton	Cruzain inh Det
O=S(=O)(c1ccc(Cl)cc1)c1nc(-c2ccccc2F)oc1NCc1ccccc1	0	0
CCOc1ccc(CNC(=O)c2ccc3nc(Cc4ccc(OC)cc4)oc3c2)cc1OC	?	0
Cc1sc2ncnc(SCC(=O)c3ccc4c(c3)OCCO4)c2c1-c1ccccc1	31.6µM	0
CC(C)[C@H](NC(=O)c1ccccc1)C(=O)OCC(=O)Nc1ccc(Cl)cc1C(F)(F)F	0	0
O=C(NCc1ccc(OC(F)(F)F)cc1)C12CN(Cc3ccccc3)CC1C(c1cccc([N+](=O)[O-])c1)=NO2 (stereo not given)	20µM	0
Cc1ccc(CCNC(=O)CCCn2c(=O)c3ccccc3n(Cc3ccccc3C#N)c2=O)cc1	0	0
Cc1ccc2[nH]c3c(c2c1)CCC3=O	0	0
CCOc1ccc(C2C(C#N)=C(N)SC(N)=C2C#N)c(OCC)c1	0	0
CC(C)(C)C(=O)CSc1nc2c(c(-c3cccs3)c1C#N)CCC2	25.1µM	0
O=C(CC12CC3CC(C1)CC(CC(=O)NC1=NCCS1)(C3)C2)NC1=NCCS1	25µM	0
Cc1ccc(C)c2[nH]c(=O)c(CN(Cc3ccc4c(c3)OCO4)Cc3nnnn3Cc3ccco3)cc12	0	0
O=C1CS(=O)(=O)C2(C(=O)N(Cc3ccccc3Cl)c3ccccc32)N1c1ccc(F)cc1 (stereo not given)	2.5µM	0
COc1ccc(OC)c(NC(=O)C(Cc2ccccc2)NS(=O)(=O)c2ccc3c(c2)CCC(=O)N3)c1 (stereo not given)	0	0
Nc1nonc1-c1nc2ccccc2n1CC(=O)Nc1ccc(F)cc1	0	0
O=C(NC(=S)Nc1ccccc1N1CCCC1)c1ccc(-c2cccc([N+](=O)[O-])c2)o1	5.01µM	0
COc1ccc(CNC(=O)CCCn2nc(C)c3sc4ccccc4c3c2=O)cc1OC	0	0
COc1ccc(NC(=O)c2c(NCc3ccc(C)o3)sc3c2CCC(C)C3)cc1 (stereo not given)	0	0
Cc1ccc(S(=O)(=O)n2nc(C)c(S(=O)(=O)N3CCC(C)CC3)c2C)cc1	0	0
O=C(Cc1c(O)c2ccccc2[nH]c1=O)N(Cc1ccccc1)Cc1ccccc1	0	0
Cc1ccc(NC(=O)CCCN2C(=O)/C(=C/C=C/c3ccccc3)SC2=S)cc1	32µM	0
O=C1C=CC(=O)c2c(O)c(Cl)c(Cl)c(O)c21	0	0
COC(=O)C(C(C)=O)C(NC(=O)OC(C)(C)C)c1ccccc1 (stereo not given)	0	0
O=C(Nc1ncc(Cc2cc(Cl)ccc2Cl)s1)c1ccc([N+](=O)[O-])cc1	12.6µM	0
CCCN1C(C(=O)c2ccccc2)=C(OC(=O)COc2ccc(C)cc2)c2ccccc2S1(=O)=O	0	0
CCOc1ccc(CCNC(=O)c2cc(=O)[nH]c3ccc(S(=O)(=O)N4CCCCC4)cc23)cc1OCC	0	0
SMILES	Cruzain noTriton	Cruzain inh Det
O=C1c2cccnc2-c2ncccc21	0	0
Cc1nc(NC2=NCN(CCCN3CCOCC3)CN2)nc2c(C)cccc12	25µM	?
Cc1ccccc1OCC(=O)Nc1ccc2c(c1)Cc1ccccc1-2	?	0
Cc1cccc(Nc2nc(NCC3CCCO3)nc(N)c2[N+](=O)[O-])c1 (stereo not given)	0	0
CCOc1ccc(-c2nnc(SCC(=O)NCc3ccc(Cl)cc3)o2)cc1	20µM	25.1µM
COc1ccc(CNC(=O)Cc2c(C)c3ccc(O)cc3oc2=O)cc1	25.1µM	0
CC1(C)[C@@H]2CC[C@]1(C)CN(CCC[N+](C)(C)C)C2	0	0
CC(CNC(=O)CCn1c(=O)c2cccn2c2ccc(F)cc21)c1ccccc1 (stereo not given)	0	0
COc1ccc(-c2cc3nnc(-c4ccccc4)nc3s2)cc1	3.2µM	0
O=C(NC(Nc1ncc(S(=O)(=O)c2ccc([N+](=O)[O-])cc2)s1)(C(F)(F)F)C(F)(F)F)c1ccc(Cl)cc1	0	0
COc1ccc(NC(=O)CCC(=O)OC(C(=O)c2ccccc2)c2ccccc2)cc1 (stereo not given)	0	0
NC(=S)N/N=C\c1ccccc1OCc1ccccc1	1.3µM	3.2µM
CCc1ccc(C(=O)NC(Cc2c[nH]c3ccccc23)C(=O)OCC(=O)c2ccc(Br)cc2)cc1 (stereo not given)	16µM	0
Cc1ccc(Cl)cc1Nc1nn2c(=O)c3ccc(C(=O)NC4CCCCC4)cc3nc2s1	0	0
Cc1ccc(C)c(CN2C(=O)C3(c4ccccc42)N(c2cccc(C(F)(F)F)c2)C(=O)CS3(=O)=O)c1 (stereo not given)	1.3µM	0
Nc1nonc1-c1nc2ccccc2n1CC(=O)Nc1cccc(Cl)c1Cl	0	0
O=C(O)c1ccccc1CN1CCC[C@@H](C(=O)O)C1	0	0
CC(=O)N1CCc2cc(Br)cc(S(=O)(=O)N3CCC(C)CC3)c21	0	0
COC(=O)c1ccc(C(=O)NC(=S)Nc2nc3c(s2)CC(C)CC3)cc1 (stereo not given)	0	0
Cc1cccc(NS(=O)(=O)c2ccc3[nH]c(=O)[nH]c3c2)c1C	0	0
O=C1CS(=O)(=O)C2(C(=O)N(Cc3ccccc3)c3ccccc32)N1c1ccc(F)c(Cl)c1 (stereo not given)	2µM	0

Bioassay records from PubChem.
